High-throughput results from PubChem BioAssay.
Sampled rows, rich in hits. Any-hit rate of the full collection: about 2.5%.
Pol iota inh: DNA polymerase iota (human) inhibition | Q9UNA4 | Pol iota fluorescent replication assay, 10 min | Potency, µM (doses to about 115 µM), inactives show at the highest dose activity, negative = inhibition, most hits filed as inhibitors | 390,000 tested, 1% active | AID 588590
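Fluorescent replication assay read twice, at 0 min and 10 min after adding 50 nM (final) substrate. Enzyme (10 nM) and compounds were first incubated 15 min at room temperature; enzyme-free buffer wells were negative controls.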
Pol eta inh-1: blocks human DNA polymerase eta activity | recombinant Pol eta, fluorescent DNA replication assay | Potency, µM (series often up to 114 µM), for inactives: at the top dose activity change, negative = inhibition, hits mostly inhibitors | 390,000 tested, 1.2% active; further: on the % scale 0 is the no-effect control and ±100 the full control effect
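Pol eta (10 nM) was preincubated with compounds for 15 min at room temperature, after which fluorescent replication substrate (50 nM final) was added to start the reaction. Fluorescence was read kinetically at 0 and 10 min.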
Pol kappa inh-1: DNA polymerase kappa (human) inhibition | purified Pol kappa, fluorescent DNA synthesis assay, 10 min | Q9UBT6 | Potency, µM (doses to about 107 µM), inactives show top-dose activity, negative = inhibition, actives largely listed as inhibitors | 400,000 tested, 0.53% active; further: on the % scale 0 is the no-effect control and ±100 the full control effect
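10 nM Pol kappa preincubated 15 min at room temperature with compounds, then reaction started with substrate at 50 nM final. Fluorescence read kinetically at 0 and 10 min; buffer-only wells served as negative control.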
APEX1 inh: APE1 (human) endonuclease inhibition; P27695; recombinant APE1, TAMRA/BHQ-2 abasic DNA cleavage fluorescence; Potency, µM (series often up to 65.8 µM), without a hit: at the top dose activity change, negative = inhibition, actives largely listed as inhibitors; 350,000 tested, 0.35% active; AID 2517;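 further: plate controls were vehicle for no effect and reference inhibitor for full effect; nearly all actives have a fitted effect of over 55% in size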
Target sequence (P27695 whole entry, looked up): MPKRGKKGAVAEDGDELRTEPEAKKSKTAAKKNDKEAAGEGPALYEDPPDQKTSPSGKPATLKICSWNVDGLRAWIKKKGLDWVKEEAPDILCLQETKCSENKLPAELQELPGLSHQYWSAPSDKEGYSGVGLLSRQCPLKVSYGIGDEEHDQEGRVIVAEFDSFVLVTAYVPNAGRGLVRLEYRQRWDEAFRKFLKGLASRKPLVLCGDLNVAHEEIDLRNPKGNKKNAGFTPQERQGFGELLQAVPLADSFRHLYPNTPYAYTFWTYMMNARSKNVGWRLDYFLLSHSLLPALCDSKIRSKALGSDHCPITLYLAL
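APE1 at 0.75 nM preincubated 15 min at room temperature with compound. Reaction then started with 50 nM double-stranded THF-abasic substrate labelled with TAMRA/BHQ-2, and 525/598 nm fluorescence read kinetically. Activity taken as third-minus-first read difference, normalized to DMSO and NSC13755 controls.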
L3MBTL1 inh: L3MBTL1 (human) inhibition; AlphaScreen L3MBTL1–H3K9me1 peptide binding; Potency, µM (series often up to 57.1 µM), without a hit: top-dose activity, negative = inhibition, most hits filed as inhibitors; 230,000 tested, 0.66% active; further: on the % scale 0 is the no-effect control and ±100 the full control effect; nearly all actives have a fitted effect of over 60% in size
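AlphaScreen proximity signal between nickel-chelate acceptor and streptavidin donor beads (final 10 ug/mL) reports binding of 50 nM L3MBTL1 to 75 nM biotin-H3 K9me1 peptide; complex incubated with compounds 30 min at room temperature; cefsulodin titration as control.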
POLB inh: blocks human DNA polymerase beta activity; Potency, µM (series often up to 114 µM), for inactives: at the top dose activity change, negative = inhibition, most hits filed as inhibitors; Pol beta primer extension/strand displacement, fluorescence kinetic; 340,000 tested, 1.3% active; P06746; further: on the % scale 0 is the no-effect control and ±100 the full control effect
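Human Pol beta at 10 nM; strand-displacement substrate 50 nM final. Compound exposure 15 min at room temperature before start, reaction 10 min at room temperature.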
Pol iota confirm: Inhibitors of human DNA polymerase iota, confirmation; Pol iota primer extension, TAMRA/BHQ fluorescence; 1,500 tested, 77% active; AID 720496; Potency, µM, most hits filed as inhibitors; shares compounds with Pol kappa inh-1
Pol kappa inh-2: confirmation of human DNA polymerase kappa inhibitors; Potency, µM, hits mostly inhibitors; shares compounds with Pol eta inh-1; AID 720501; purified Pol-kappa, fluorescent strand-displacement substrate; 920 tested, 76% active
Pol eta inh-2: Pol eta (human) inhibition, cherry-pick confirmation | 2,600 tested, 64% active | Pol eta primer extension, TAMRA/BHQ fluorescence, 10 min | AID 720502 | shares compounds with Pol eta inh-1 | Potency, µM, most hits filed as inhibitors
* hit, by the source's call; [ ] = another dose, or the depositor's remark. The call rests on the fitted dose curve; in most records, active means well fitted curve in the direction sought with a large enough effect; inconclusive means small, poorly fitted or top-dose-only effect, or another doubt; inactive means no such curve, though single readings can be large; an effect the other way counts as inactive or inconclusive. Potency means the concentration at half of the fitted maximal effect.

C=CCN1C(=O)/C(=C2/Sc3ccccc3N2CCCS(=O)(=O)O)SC1=S was read as Pol iota inh inconclusive, Pol eta inh-1 3.16µM*, Pol kappa inh-1 inconclusive, APEX1 inh inconclusive, L3MBTL1 inh inconclusive, POLB inh 44.7µM*, Pol iota confirm inconclusive and Pol eta inh-2 37.9*.
For COc1cc(/C=N\NC(=O)c2ccc(=O)[nH]n2)cc(OC)c1OC the results were Pol iota inh 15.8µM*, Pol eta inh-1 inconclusive, Pol kappa inh-1 50.1µM*, APEX1 inh -0.3%, L3MBTL1 inh 0.5%, POLB inh 12.6µM*, Pol iota confirm 29.9* and Pol eta inh-2 47.8*.
CCCCOc1ccc(C(=O)OCC(=O)c2c(N)n(C)c(=O)n(C)c2=O)cc1 was read as Pol iota inh 6.1%, Pol eta inh-1 -21.5%, Pol kappa inh-1 -21.0%, APEX1 inh -19.6% and L3MBTL1 inh 8.0%.
Cc1cccc(Cc2c(C)nc3nc(SCC(=O)NCc4ccco4)nn3c2C)c1 was read as Pol iota inh 39.7%, Pol eta inh-1 1.4%, Pol kappa inh-1 -5.4%, APEX1 inh -2.3%, L3MBTL1 inh 0.1% and POLB inh inconclusive.
`Cc1nnc(NC(=O)CSCc2cc(=O)c3ccccc3[nH]2)s1` gave Pol iota inh 79.4µM*, Pol eta inh-1 50.1µM*, Pol kappa inh-1 -1.3%[60.1 µM], APEX1 inh -39.1%, L3MBTL1 inh inconclusive, POLB inh inconclusive, Pol iota confirm 67* and Pol eta inh-2 inconclusive.
For O=C(N/N=C/c1ccccc1Cl)c1ccncc1 the results were Pol iota inh -12.5%, Pol eta inh-1 4.6%, Pol kappa inh-1 -6.9%, APEX1 inh -5.0%, L3MBTL1 inh 8.8% and POLB inh 71.3%.
`O=C(/C=C/c1ccc(N2CCC(c3ccccc3)=N2)cc1)c1ccccc1` gave Pol iota inh inconclusive, Pol eta inh-1 -14.7%, Pol kappa inh-1 -14.8%, APEX1 inh 5.0% and POLB inh -0.1%.
`CCc1ccc(C(=O)c2cn(CC(=O)Nc3ccc4c(c3)OCO4)c3ccc(OC)cc3c2=O)cc1` gave Pol iota inh inconclusive, Pol eta inh-1 44.7µM*, Pol kappa inh-1 -21.6%, POLB inh 10µM*, Pol iota confirm 21.2*, Pol kappa inh-2 16.8* and Pol eta inh-2 inconclusive.
For Cc1ccc(-c2nc3ccccc3o2)cc1NC(=O)C(C)Oc1ccccc1 (stereo not drawn) the results were Pol iota inh -7.4% and Pol kappa inh-1 -2.8%.
Screening O=C(O)c1ccccc1-c1oc2cc(O)ccc2c(=O)c1Oc1ccccc1 returned APEX1 inh -1.9%.
Cc1occc1C(=O)NCc1nc(-c2ccc(Cl)cc2)no1 was read as Pol iota inh 116.7%, Pol eta inh-1 -6.3%, Pol kappa inh-1 -9.1%, APEX1 inh -17.0% and POLB inh 0.6%.
Screening COc1ccc(NC(=O)CN2C(=O)NC(C)(c3ccccc3)C2=O)c(OC)c1 (stereo not drawn) returned Pol iota inh 24.6%, Pol eta inh-1 -18.6%, Pol kappa inh-1 2.8%, APEX1 inh 3.0% and POLB inh -3.5%.
`COc1ccc(NC(=O)CN2C(=O)N/C(=C\c3cccn3-c3ccc(C(=O)NC#N)cc3)C2=O)cc1` gave Pol iota confirm 42.3*, Pol kappa inh-2 18.9* and Pol eta inh-2 60.1*.
`Cc1cc(/C=C2\SC(=S)NC2=O)c(C)[nH]1` gave Pol iota inh 20µM*, Pol eta inh-1 20µM*, Pol kappa inh-1 79.4µM*, APEX1 inh inconclusive, L3MBTL1 inh -18.5%, POLB inh 22.4µM*, Pol iota confirm inconclusive and Pol eta inh-2 75.7*.
`COc1ccc(Nc2ncccc2C(=O)NCc2ccccc2)cc1` gave Pol iota inh 14.3%, Pol eta inh-1 -11.8%, Pol kappa inh-1 -5.7%, APEX1 inh 4.3% and POLB inh 1.5%.
For C=CCc1cccc2cc(C(=O)Nc3ccc(CC(=O)O)cc3)c(=O)oc12 the results were Pol iota inh inconclusive, Pol eta inh-1 35.5µM*, Pol kappa inh-1 inconclusive, APEX1 inh inconclusive, L3MBTL1 inh -9.5%, POLB inh 22.4µM*, Pol iota confirm inconclusive and Pol eta inh-2 67.5*.
CC1(C)C=Cc2c(ccc3c2OC[C@H](c2ccc(O)cc2O)C3)O1 was read as Pol iota inh 6.1%, Pol eta inh-1 -12.6%, Pol kappa inh-1 -3.8%, APEX1 inh -5.4% and L3MBTL1 inh -13.7%.
`COc1ccccc1-c1nnc2sc(-c3cnccn3)nn12` gave Pol iota inh inconclusive, Pol eta inh-1 44.7µM*, Pol kappa inh-1 -40.1%, APEX1 inh -1.4%, POLB inh inconclusive, Pol iota confirm 75.2* and Pol eta inh-2 inconclusive.
Screening COc1cc(OC)c(-c2c3cc(O)c(=O)cc-3oc3cc(O)c(O)cc23)cc1OC returned Pol kappa inh-1 inconclusive, APEX1 inh 25.1µM*, L3MBTL1 inh 0.794µM*, POLB inh 20µM*, Pol iota confirm 1.34*, Pol kappa inh-2 18.9* and Pol eta inh-2 67.5*.
COc1cccc(-c2nc3c(C#N)c[nH]n3c2NC2CCCCC2)c1 was read as Pol iota inh 3.5%, Pol eta inh-1 -19.0%, Pol kappa inh-1 9.8% and POLB inh 15.1%.
For Cc1ccc(-n2cccc2/C=C2/C(=N)N3C(=NC2=O)SN=C3S(C)(=O)=O)cc1Cl the results were Pol iota inh 22.4µM*, Pol eta inh-1 14.1µM*, Pol kappa inh-1 inconclusive, APEX1 inh 17.4%, L3MBTL1 inh inconclusive, POLB inh 28.2µM*, Pol iota confirm 84.4* and Pol eta inh-2 inconclusive.
Cc1cc(=O)[nH]c2nnc(SCc3c(F)cccc3Cl)n12 was read as Pol iota inh -11.5%, Pol eta inh-1 -3.8%, Pol kappa inh-1 -10.3%[60.1 µM] and POLB inh 29.2%.
For COc1cccc(CNC(=O)C2CCN(S(=O)(=O)c3ccc(-n4cnnn4)cc3)CC2)c1 the results were Pol iota inh -4.8%, Pol eta inh-1 -15.0%, Pol kappa inh-1 1.2%, APEX1 inh 60.5% and POLB inh -2.3%.
